In the supplement of paper PMC10849652:
About 7,900 targets were measured; listed, in parts, are those with a hit and a random draw of the rest. About 0.6% of all pairs of compound and target were hits.

What was measured:
Assay in all cases: log2 fold change, soluble protein after heating vs DMSO (PISA); higher = thermal stabilisation; K562 cells, 10 uM, 30 min; active = over 0.2 and 3.5 SD of the protein, either way, in both replicates (recomputed)
[1] = compound: C1=CC=C(C=C1)[C@H](COC2=CC3=C(C=C2)NC(=O)N3)NC(=O)C4=CC=CN(C4=O)CC5=CC(=C(C=C5)F)F
Summary of the method: (§1)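 Aliquots of K562 cells (2×10^6 cells/mL) treated with 10 μM compound for 30 min were heated for 3 min over 48°C-58°C. After pooling and extraction in PBS with 0.5% NP-40 at 4°C, soluble protein from a 21,000xg, 90 min spin was quantified by TMTpro 16plex LC-MS/MS with channel sums equalised. Thermal stability is expressed against control samples, from duplicates, as a log2 fold change.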

[2] = compound: CC1=C(SC2=C1C(=N[C@H](C3=NN=C(N32)C)CC(=O)N)C4=CC=C(C=C4)Cl)C
Summary of the method: as §1

[3] = compound: CC1=C2C(=CC=C1)N=C(N(C2=O)C3=CC=CC=C3C)CN4C=NC5=C(N=CN=C54)N
Summary of the method: as §1

[4] = compound: Cc1sc2c(c1C)C(c1ccc(Cl)cc1)=N[C@@H](CC(=O)OC(C)(C)C)c1nnc(C)n1-2
Summary of the method: as §1

[5] = compound: c1ccc([C@@H]2C[C@H]2NC2CCNCC2)cc1
Summary of the method: as §1

Measured: log2 fold change

NEU1 (UniProt Q99519)
inactive: [1] -0.116 | [2] 0.004 | [3] 0.047 | [4] -0.043 | [5] -0.025

NUMB (UniProt P49757)
UniProt P49757, sequence (P49757 whole entry, looked up): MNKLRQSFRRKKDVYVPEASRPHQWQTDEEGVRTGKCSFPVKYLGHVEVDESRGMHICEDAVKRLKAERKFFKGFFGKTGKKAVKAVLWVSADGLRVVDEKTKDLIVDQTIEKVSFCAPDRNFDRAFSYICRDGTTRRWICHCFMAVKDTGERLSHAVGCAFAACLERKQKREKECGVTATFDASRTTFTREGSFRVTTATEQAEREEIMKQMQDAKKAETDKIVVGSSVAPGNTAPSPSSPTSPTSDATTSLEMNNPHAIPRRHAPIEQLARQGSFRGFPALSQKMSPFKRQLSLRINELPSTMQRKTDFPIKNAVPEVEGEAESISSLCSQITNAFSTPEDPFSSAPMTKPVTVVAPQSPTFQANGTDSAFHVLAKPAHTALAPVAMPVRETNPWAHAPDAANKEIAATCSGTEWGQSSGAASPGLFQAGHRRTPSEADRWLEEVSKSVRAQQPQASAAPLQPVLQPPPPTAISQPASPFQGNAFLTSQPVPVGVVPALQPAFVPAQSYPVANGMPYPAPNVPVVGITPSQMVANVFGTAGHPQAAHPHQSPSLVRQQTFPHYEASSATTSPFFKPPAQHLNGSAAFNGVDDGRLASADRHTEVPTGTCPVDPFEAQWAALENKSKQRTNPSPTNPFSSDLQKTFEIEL
inactive: [1] 0 | [2] 0.035 | [3] 0.046 | [4] 0.023 | [5] -0.009

NT5DC1 (UniProt Q5TFE4)
UniProt Q5TFE4, sequence (Q5TFE4 whole entry, looked up): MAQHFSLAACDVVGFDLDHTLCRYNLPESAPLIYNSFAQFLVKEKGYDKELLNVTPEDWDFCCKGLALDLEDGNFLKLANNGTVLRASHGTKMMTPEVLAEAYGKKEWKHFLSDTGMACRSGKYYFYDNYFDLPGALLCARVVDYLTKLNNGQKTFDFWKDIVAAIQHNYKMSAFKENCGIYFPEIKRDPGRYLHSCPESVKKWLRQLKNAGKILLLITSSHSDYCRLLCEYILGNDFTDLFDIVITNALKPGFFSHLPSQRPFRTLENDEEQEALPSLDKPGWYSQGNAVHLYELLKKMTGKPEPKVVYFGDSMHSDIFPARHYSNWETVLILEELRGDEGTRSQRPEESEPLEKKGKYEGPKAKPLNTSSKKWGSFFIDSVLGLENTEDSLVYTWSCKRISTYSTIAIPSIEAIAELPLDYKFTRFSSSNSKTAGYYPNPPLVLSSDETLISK
inactive: [1] -0.036 | [2] 0.075 | [3] 0.006 | [4] 0.021 | [5] 0.011

NDUFS7 (UniProt O75251)
UniProt O75251, sequence (O75251 whole entry, looked up): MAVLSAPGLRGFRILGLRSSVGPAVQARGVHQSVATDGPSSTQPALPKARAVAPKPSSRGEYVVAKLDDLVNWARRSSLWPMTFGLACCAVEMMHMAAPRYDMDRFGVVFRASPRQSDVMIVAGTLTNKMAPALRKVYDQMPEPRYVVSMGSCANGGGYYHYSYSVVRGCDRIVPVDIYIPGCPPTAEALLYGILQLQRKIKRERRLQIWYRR
inactive: [1] 0 | [2] 0.062 | [3] 0.015 | [4] -0.051 | [5] -0.022

NUDCD2 (UniProt Q8WVJ2)
UniProt Q8WVJ2, sequence (Q8WVJ2 whole entry, looked up): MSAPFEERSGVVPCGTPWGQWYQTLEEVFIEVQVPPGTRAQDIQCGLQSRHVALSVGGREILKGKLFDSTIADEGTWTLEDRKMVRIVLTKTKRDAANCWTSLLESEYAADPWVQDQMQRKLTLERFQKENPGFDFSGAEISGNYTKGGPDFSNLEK
inactive: [1] -0.037 | [2] 0.113 | [3] 0.099 | [4] 0.017 | [5] 0.037

NOP56 (UniProt O00567)
UniProt O00567, sequence (O00567 whole entry, looked up): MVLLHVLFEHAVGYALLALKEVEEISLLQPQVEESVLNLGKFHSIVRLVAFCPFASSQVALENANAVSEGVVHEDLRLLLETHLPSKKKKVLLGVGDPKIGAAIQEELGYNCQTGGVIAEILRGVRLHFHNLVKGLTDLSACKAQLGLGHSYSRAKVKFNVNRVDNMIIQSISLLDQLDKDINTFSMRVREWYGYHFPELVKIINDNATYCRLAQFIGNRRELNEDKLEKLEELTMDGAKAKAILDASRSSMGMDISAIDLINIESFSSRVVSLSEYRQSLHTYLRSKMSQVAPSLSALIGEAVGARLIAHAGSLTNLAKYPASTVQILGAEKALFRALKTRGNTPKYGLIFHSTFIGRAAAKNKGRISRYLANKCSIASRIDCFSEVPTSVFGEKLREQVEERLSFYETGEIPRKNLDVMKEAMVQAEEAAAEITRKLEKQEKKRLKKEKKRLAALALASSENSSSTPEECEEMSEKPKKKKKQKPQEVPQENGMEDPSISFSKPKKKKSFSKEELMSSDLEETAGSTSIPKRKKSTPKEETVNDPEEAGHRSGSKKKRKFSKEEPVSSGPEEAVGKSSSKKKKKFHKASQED
inactive: [1] 0.045 | [2] -0.289 | [3] -0.281 | [4] 0.154 | [5] 0.024

PAFAH2 (UniProt Q99487)
inactive: [1] -0.191 | [2] 0.016 | [3] 0.066 | [4] -0.117 | [5] -0.141

NA, A0A0B4J2A0
inactive: [1] -0.035 | [2] -0.005 | [3] 0.015 | [4] -0.097 | [5] -0.007

NUDT1 (UniProt P36639)
inactive: [1] 0.556 | [2] -0.043 | [3] 0.048 | [4] -0.137 | [5] 0.038

NAP1L1 (UniProt B7Z9C2)
inactive: [1] 0.003 | [3] 0.134

MTMR14 (UniProt Q8NCE2)
UniProt Q8NCE2, sequence (Q8NCE2 whole entry, looked up): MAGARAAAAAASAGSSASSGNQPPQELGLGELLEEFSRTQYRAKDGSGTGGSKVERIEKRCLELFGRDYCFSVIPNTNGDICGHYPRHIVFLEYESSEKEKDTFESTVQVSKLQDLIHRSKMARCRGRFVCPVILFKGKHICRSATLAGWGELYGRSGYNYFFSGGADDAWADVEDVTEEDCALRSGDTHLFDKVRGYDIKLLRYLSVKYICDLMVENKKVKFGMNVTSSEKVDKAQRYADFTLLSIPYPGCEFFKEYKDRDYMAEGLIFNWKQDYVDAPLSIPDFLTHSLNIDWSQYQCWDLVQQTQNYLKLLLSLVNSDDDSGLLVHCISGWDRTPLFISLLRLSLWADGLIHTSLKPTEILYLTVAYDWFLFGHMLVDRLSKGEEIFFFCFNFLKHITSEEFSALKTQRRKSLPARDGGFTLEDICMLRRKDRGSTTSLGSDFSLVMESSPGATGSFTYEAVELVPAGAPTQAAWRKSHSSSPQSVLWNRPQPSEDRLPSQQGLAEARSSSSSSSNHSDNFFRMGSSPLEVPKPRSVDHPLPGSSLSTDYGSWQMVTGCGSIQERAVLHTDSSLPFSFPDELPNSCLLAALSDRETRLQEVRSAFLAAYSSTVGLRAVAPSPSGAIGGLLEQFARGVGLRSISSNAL
inactive: [1] 0.03 | [2] 0.047 | [3] 0.156 | [4] -0.011 | [5] 0.069

MLX (UniProt Q9UH92)
UniProt Q9UH92, sequence (Q9UH92 whole entry, looked up): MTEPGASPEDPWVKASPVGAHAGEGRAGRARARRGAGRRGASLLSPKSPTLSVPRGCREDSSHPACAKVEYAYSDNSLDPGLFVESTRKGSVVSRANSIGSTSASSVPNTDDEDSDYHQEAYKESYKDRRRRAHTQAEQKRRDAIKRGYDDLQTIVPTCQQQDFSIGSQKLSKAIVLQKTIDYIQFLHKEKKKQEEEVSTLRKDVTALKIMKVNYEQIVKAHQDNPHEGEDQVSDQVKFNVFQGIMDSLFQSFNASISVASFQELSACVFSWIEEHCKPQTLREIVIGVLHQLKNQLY
inactive: [1] -0.055 | [2] 0.032 | [4] 0.093 | [5] -0.011

MSL1 (UniProt Q68DK7)
inactive: [1] 0.083 | [3] 0.17

NUP205 (UniProt Q92621)
UniProt Q92621, sequence (Q92621 whole entry, looked up): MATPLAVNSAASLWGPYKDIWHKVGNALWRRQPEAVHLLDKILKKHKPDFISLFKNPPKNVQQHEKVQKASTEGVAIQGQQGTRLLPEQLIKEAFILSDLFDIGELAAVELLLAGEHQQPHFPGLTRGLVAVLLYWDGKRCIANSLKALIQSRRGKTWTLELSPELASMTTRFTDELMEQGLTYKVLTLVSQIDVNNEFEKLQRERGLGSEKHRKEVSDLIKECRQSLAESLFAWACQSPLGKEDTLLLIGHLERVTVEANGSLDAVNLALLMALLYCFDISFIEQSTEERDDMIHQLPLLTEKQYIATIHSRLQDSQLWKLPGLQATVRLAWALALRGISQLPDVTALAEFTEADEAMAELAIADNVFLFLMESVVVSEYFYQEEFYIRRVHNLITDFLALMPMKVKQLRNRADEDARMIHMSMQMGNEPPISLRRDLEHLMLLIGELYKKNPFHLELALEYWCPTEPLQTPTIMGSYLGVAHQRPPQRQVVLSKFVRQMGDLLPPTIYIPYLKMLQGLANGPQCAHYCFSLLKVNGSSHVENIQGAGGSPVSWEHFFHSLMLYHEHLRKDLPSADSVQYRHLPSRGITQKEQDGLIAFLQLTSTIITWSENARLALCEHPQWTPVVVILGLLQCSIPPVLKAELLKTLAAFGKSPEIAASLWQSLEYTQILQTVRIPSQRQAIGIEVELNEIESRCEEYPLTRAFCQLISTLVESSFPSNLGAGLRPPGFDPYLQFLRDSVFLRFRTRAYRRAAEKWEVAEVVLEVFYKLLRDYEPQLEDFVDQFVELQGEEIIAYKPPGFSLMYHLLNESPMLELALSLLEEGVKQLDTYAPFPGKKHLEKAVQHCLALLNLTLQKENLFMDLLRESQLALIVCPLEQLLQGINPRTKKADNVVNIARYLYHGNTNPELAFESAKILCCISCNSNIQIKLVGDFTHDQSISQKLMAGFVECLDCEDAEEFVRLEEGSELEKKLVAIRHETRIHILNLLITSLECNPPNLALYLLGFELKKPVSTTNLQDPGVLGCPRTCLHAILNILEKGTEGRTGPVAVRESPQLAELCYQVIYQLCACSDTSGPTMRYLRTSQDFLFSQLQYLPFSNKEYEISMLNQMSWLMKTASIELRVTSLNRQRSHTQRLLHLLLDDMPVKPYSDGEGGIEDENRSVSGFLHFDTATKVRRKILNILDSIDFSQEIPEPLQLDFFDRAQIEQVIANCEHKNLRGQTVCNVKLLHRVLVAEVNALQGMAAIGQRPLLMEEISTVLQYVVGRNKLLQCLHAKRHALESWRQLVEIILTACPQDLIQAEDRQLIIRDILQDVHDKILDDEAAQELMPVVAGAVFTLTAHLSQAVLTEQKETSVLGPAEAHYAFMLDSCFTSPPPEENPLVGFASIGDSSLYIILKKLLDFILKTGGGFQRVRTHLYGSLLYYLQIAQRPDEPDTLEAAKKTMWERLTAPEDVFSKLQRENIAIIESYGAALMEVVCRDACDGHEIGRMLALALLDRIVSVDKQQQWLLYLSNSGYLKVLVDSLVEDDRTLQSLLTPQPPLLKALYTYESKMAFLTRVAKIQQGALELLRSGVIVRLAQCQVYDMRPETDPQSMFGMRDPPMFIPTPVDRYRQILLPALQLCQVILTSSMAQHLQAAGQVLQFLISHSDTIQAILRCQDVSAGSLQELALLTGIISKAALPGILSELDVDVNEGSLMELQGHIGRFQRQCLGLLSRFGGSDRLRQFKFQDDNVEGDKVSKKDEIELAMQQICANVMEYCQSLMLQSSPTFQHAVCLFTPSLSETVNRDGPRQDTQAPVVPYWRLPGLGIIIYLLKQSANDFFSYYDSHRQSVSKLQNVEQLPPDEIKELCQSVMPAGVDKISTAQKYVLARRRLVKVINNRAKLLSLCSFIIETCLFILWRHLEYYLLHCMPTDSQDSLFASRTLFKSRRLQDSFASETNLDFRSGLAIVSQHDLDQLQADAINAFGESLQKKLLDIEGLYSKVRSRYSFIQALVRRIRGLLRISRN
inactive: [1] -0.004 | [2] 0.035 | [3] 0.08 | [4] -0.043 | [5] 0.008
